# Source: PubChem
# In the library only some 3.8% were active in any assay of this set; here they are far more common.
# A549 tox = Nrf2 qHTS screen for inhibitors: counterscreen for cytotoxicity; Potency, µM (titrated, usually from 46 µM), inactives show top-dose activity change, negative = cytotoxicity, usual class: inhibitors; A549 ARE-Fluc cells, CellTiter-Fluor viability, 18-24 h; hit rate 0.16% among 390,000; note: potency is the fitted concentration of half-maximal effect; % is set by controls: 0 for no effect and ±100 for the full control effect
#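 A549 ARE-Fluc cells in 5% FBS OPTI-MEM, 5000 cells/well, rested 2 h then exposed to compounds in concentration-response for 18-24 h at 37 °C. Viability by CellTiter-Fluor fluorescence (Ex 405/Em 525) after 30 min; luciferase luminescence (BugLite, 15 min, RT) read afterwards.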
# HepG2 viability = qHTS for Inhibitors of TGF-b: Cytotox Counterscreen | hit rate 0.76% among 410,000 | Potency, µM (series often up to 46.1 µM), for the others: at the top dose activity change, negative = cytotoxicity, most hits filed as cytotoxic | HepG2 CAGA-GFP viability, ATP luminescence, 18 h; note: potency is the fitted concentration of half-maximal effect
#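 CellTiter-Glo luminescence gave cytotoxicity after 18 hours at 37 degrees C. The cells were HepG2 CAGA-GFP in 1% FBS DMEM, stimulated with 500 pg/mL TGF-beta after compound addition. %Activity was normalised to no-cell wells (complete cell-killing) and DMSO (no toxicity), and curves were fitted and classified.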
# Nrf2 block = Nrf2 qHTS screen for inhibitors; A549 ARE-Fluc reporter, luciferase luminescence, 18-24 h; Potency, µM (doses to about 46 µM), inactives show top-dose activity change, negative = inhibition, hits mostly inhibitors; hit rate 2.1% among 360,000; note: potency is the fitted concentration of half-maximal effect; % is set by controls: 0 for no effect and ±100 for the full control effect; nearly all actives have a fitted effect of over 60% in size
#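 Reporter: ARE-Fluc in A549. Exposure: 18-24 h, 37 °C, 5% CO2, 5% FBS OPTI-MEM. Readouts: fluorescent cytotoxicity (CellTiter-Fluor), then luminescent Nrf2 signal after BugLite.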
# TGFb SMAD3 inh = qHTS for Inhibitors of TGF-b; HepG2 CAGA-GFP TGF-b/SMAD3 reporter, GFP fluorescence, 18 h; TGF-beta stimulated, 500 pg/mL final; AID 588855, 2011; hit rate 1.2% among 410,000; Potency, µM (highest dose often 46.1 µM), inactives show at the highest dose activity, negative = inhibition, hits mostly inhibitors; note: potency is the fitted concentration of half-maximal effect; % is set by controls: 0 for no effect and ±100 for the full control effect; nearly all actives have a fitted effect of over 65% in size
#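 Smad-responsive CAGA-GFP expression was quantified in HEPG2 cells exposed to compounds and 500 pg/mL final TGF-beta for 18 h at 37 degrees C; unstimulated wells defined full inhibition.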
# S2 tox = Viability Counterscreen for Primary qHTS for Inhibitors of ATXN expression. Potency, µM (series often up to 56.7 µM), hits mostly cytotoxic. hit rate 0.49% among 400,000. S2 cells (HEK-293 line with an ATXN2-luciferase reporter) viability, CellTiter-Fluor protease fluorescence, 24 h. AID 651635, 2014; note: potency is the fitted concentration of half-maximal effect; nearly all actives have a fitted effect of over 40% in size
# ATXN2 expr inh = Primary qHTS for Inhibitors of ATXN expression. Potency, µM (doses to about 57 µM), for the others: at the highest dose activity change, negative = inhibition, usual class: inhibitors. hit rate 0.72% among 360,000. HEK-293 ATXN2-luciferase reporter, luminescence, 24 h; note: potency is the fitted concentration of half-maximal effect; % is set by controls: 0 for no effect and ±100 for the full control effect; nearly all actives have a fitted effect of over 55% in size
#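 qHTS (up to 57 uM final) was run with 24 h compound exposure of reporter cells at 37 °C. Each well was multiplexed: SteadyGlo luminescence measured ATXN2-luciferase expression after a fluorogenic Gly-Phe-AFC viability readout (25 uM final).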
# SKNSH spheroid = qHTS of pediatric cancer cell lines to identify multiple opportunities for drug repurposing: Orthogonal 3D viability screen for SK-N-SH cells; shares compounds with ATXN2 expr inh; SK-N-SH 3D spheroid viability, PI/Hoechst imaging, 72 h; Potency, µM (doses to about 30.7 µM), most hits filed as inhibitors; hit rate 70% among 65; AID 1347135, 2019
# SJGBM2 3D viab = qHTS of pediatric cancer cell lines to identify multiple opportunities for drug repurposing: Orthogonal 3D viability screen for SJ-GBM2 cells | shares compounds with ATXN2 expr inh | SJ-GBM2 3D spheroid viability, PI/Hoechst imaging, 72 h | Potency, µM (series often up to 30.7 µM), most hits filed as inhibitors | hit rate 80% among 65
# Daoy 3D tox = qHTS of pediatric cancer cell lines to identify multiple opportunities for drug repurposing: Orthogonal 3D viability screen for Daoy cells. Potency, µM (titrated, usually from 30.7 µM), most hits filed as inhibitors. shares compounds with ATXN2 expr inh. hit rate 50% among 65. Daoy 3D spheroid viability, PI/Hoechst imaging, 72 h
# TC32 3D caspase = qHTS of pediatric cancer cell lines to identify multiple opportunities for drug repurposing: Orthogonal 3D caspase screen for TC32 cells; shares compounds with ATXN2 expr inh; TC32 3D spheroids, caspase-3/7 fluorescence imaging, 24 h; Potency, µM (top dose mostly 30.7 µM), actives largely listed as inhibitors; hit rate 30% among 65; AID 1347138, 2019
# TC32 spheroid = qHTS of pediatric cancer cell lines to identify multiple opportunities for drug repurposing: Orthogonal 3D viability screen for TC32 cells | hit rate 60% among 65 | AID 1347139, 2019 | Potency, µM (top dose mostly 30.7 µM), most hits filed as inhibitors | TC32 3D spheroid viability, PI/Hoechst imaging, 72 h | shares compounds with ATXN2 expr inh
# MG63 3D tox = qHTS of pediatric cancer cell lines to identify multiple opportunities for drug repurposing: Orthogonal 3D viability screen for MG 63 (6-TG R) cells; shares compounds with ATXN2 expr inh; hit rate 50% among 65; Potency, µM (series often up to 30.7 µM), actives largely listed as inhibitors; MG-63 (6-TG R) 3D spheroid viability, PI/Hoechst imaging, 72 h
# RD 3D tox = qHTS of pediatric cancer cell lines to identify multiple opportunities for drug repurposing: Orthogonal 3D viability screen for RD cells. shares compounds with ATXN2 expr inh. RD rhabdomyosarcoma 3D spheroid viability, PI/Hoechst imaging, 72 h. Potency, µM (titrated, usually from 30.7 µM), most hits filed as inhibitors. hit rate 50% among 65. AID 1347141, 2019
# The depositor's hits bear a star; i = inactive; u = inconclusive; x = no result given. Calls come from the whole dose curve; as a rule, active = well fitted curve in the direction sought with a large enough effect; inconclusive = small, poorly fitted or top-dose-only effect, or another doubt; inactive = no such curve, though single readings can be large; an effect the other way counts as inactive or inconclusive.
SMILES,A549 tox,HepG2 viability,Nrf2 block,TGFb SMAD3 inh,S2 tox,ATXN2 expr inh,SKNSH spheroid,SJGBM2 3D viab,Daoy 3D tox,TC32 3D caspase,TC32 spheroid,MG63 3D tox,RD 3D tox
Cc1ccc(N/C(N)=N/c2nc(C)cc(C)n2)cc1,-8%,-2%,-10%,0%,i,0%,x,x,x,x,x,x,x
N#CC1(c2ccccc2)CCC(=NO)CC1 (centres undefined),u,7%,x,8%,i,6%,x,x,x,x,x,x,x
CCOC(=O)c1c(CSC(=N)N)n(C)c2cc(Br)c(OC(C)=O)cc12,-8%,35%,-11%,-25%,x,u,x,x,x,x,x,x,x
COc1ccc(-c2ccc3ncc4c(c3c2)n(-c2ccc(N3CCNCC3)c(C(F)(F)F)c2)c(=O)n4C)cn1,x,x,x,x,x,7.7µM*,0.25µM*,0.031µM*,0.0056µM*,0.5µM*,0.13µM*,0.0056µM*,0.16µM*
C[C@H]1[C@@H](OC(=O)CCC(=O)O)O[C@@H]2O[C@@]3(C)CC[C@@H]4[C@H](C)CC[C@@H]1[C@@]24OO3,x,x,x,x,x,u,u,1.3µM*,i,u,u,u,0.91µM*
CCc1c(C)nc(SCCOc2ccc(OC(C)C)cc2)[nH]c1=O,1%,13%,-18%,-4%,i,-4%,x,x,x,x,x,x,x
COc1cc([C@@H]2c3cc4c(cc3[C@@H](O[C@@H]3O[C@@H]5CO[C@@H](C)O[C@@H]5[C@H](O)[C@@H]3O)[C@H]3COC(=O)[C@H]23)OCO4)cc(OC)c1O,x,x,x,x,x,0.77µM*,0.57µM*,0.26µM*,0.46µM*,u,0.26µM*,u,u
CCN(CC)CCCOC(=O)c1ccc(OC)cc1O,3%,-1%,u,4%,i,-12%,x,x,x,x,x,x,x
Cc1ccc(-c2noc(-c3ccc(N4CCOCC4)c([N+](=O)[O-])c3)n2)cc1,2%,1%,18%,u,i,4%,x,x,x,x,x,x,x
CCc1ccc2oc(C(=O)NCC(c3ccc(OC)cc3)N3CCCCC3)c(C)c2c1 (centres undefined),-19%,2%,-23%,9%,i,3%,x,x,x,x,x,x,x
COc1cc([C@@H]2c3cc4c(cc3C(O[C@@H]3O[C@@H]5CO[C@@H](c6cccs6)OC5[C@H](O)[C@H]3O)C3COC(=O)[C@@H]32)OCO4)cc(OC)c1O (some centres undefined),x,x,x,x,x,x,0.057µM*,0.032µM*,0.041µM*,u,0.016µM*,4.1µM*,5.7µM*
COc1ccc(S(=O)(=O)Nc2cccnc2Nc2ccc(O)cc2)cc1,x,x,x,x,x,-15%,0.32µM*,0.23µM*,u,1µM*,0.57µM*,u,0.46µM*
